Experimental findings from PubChem BioAssay (NCI) are described below.

Assay [1] can be described thus: NCI Yeast Anticancer Drug Screen. Data for the rad50 strain (AID 155).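 Note: 0% = growth of vehicle-only cultures of the same strain.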 The note with it: S. cerevisiae rad50 strain growth inhibition; at 50.0 µM; active compounds read high. In short, it runs like this:
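A DNA repair-deficient yeast mutant serves as the test organism; compound-induced growth inhibition is calculated against vehicle-treated cells.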

A short description of assay [2]: NCI Yeast Anticancer Drug Screen. Data for the mec2-1 strain (AID 157). The note with it: S. cerevisiae mec2-1 strain, at 50.0 µM, active compounds read high. The procedure, abridged:
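mec2-1 yeast strain, carrying an alteration in DNA damage repair or cell cycle control, was exposed to compounds; growth inhibition was measured relative to vehicle-treated controls.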

Assay [3] in a line: NCI Yeast Anticancer Drug Screen. Data for the sgs1 mgt1 strain (AID 161).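 Note: 0% = growth of cultures given vehicle only.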 To be noted: S. cerevisiae sgs1 mgt1 strain, at 50.0 µM, active compounds read high. In short, it runs like this:
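Yeast cells carrying a defined DNA-repair defect were exposed to test compounds. Growth inhibition was measured relative to vehicle-treated controls.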

The nature of assay [4]: NCI Yeast Anticancer Drug Screen. Data for the cln2 rad14 strain (AID 165).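 Note: 0% = growth equal to vehicle treated cultures.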 To be noted: S. cerevisiae cln2 rad14 strain, at 50.0 µM, active compounds read high. In short, it runs like this:
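Yeast carrying cln2 and rad14 alterations (cell cycle control and DNA damage repair) were exposed to compounds. Growth inhibition was measured against vehicle-treated controls.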

Assay [5] is described as follows: NCI Yeast Anticancer Drug Screen. Data for the bub3 strain (AID 167). To be noted: S. cerevisiae bub3 mutant strain, at 50.0 µM, active compounds read high. In short, it runs like this:
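Inhibition values come from growth of compound-treated mutant yeast normalised to vehicle-treated controls.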

Assay [6] can be described thus: NCI Yeast Anticancer Drug Screen. Data for the mlh1 rad18 strain (AID 175). The note with it: S. cerevisiae mlh1 rad18 strain growth inhibition; at 50.0 µM; active compounds read high. In short, it runs like this: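 Growth inhibition of the yeast strain was measured after compound exposure and expressed relative to vehicle-treated controls. The strain carries defined defects in DNA damage repair.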

This is part of a sample that, as a whole, favours compounds with a hit. Of some 79,000 tested, about 15% had one in any assay. Unmarked numbers belong to inactive results. Active and inactive are the calls of the source. Cut-off read from the data, not from the text of the source: active = growth inhibition above about 70%; inactive = the rest.

As to `CCOC(=O)CNC(=O)CNC(=O)CNC(=O)CN`, the growth inhibition in assay [1] was 0.1%; in assay [2], 2.5%; in assay [3], 15.8%; in assay [4] it was -20.4%; in assay [5], -3.85%; in assay [6] it was -16.6%.

Consider `COC(=O)c1cccc2c(N)c(N)cc(C(=O)OC)c12`, for which the growth inhibition in assay [1] was 17.5%; in assay [2], 18.2%; in assay [3], 24.8%; in assay [4], 28.2%; in assay [5] it was 9.3%; in assay [6] it was 31.4%.

On to `CN(C(=O)Cl)c1ccccc1`, for which the growth inhibition in assay [1] is 9.1%; in assay [2] it was -9.35%; in assay [3], 7.8%; in assay [4], 8.6%; in assay [5], 16.8%; in assay [6] it was 16.8%.

On to `Cc1cccnc1C`, for which the growth inhibition was 16.9% in assay [1]; -7.25% in assay [2]; -16.2% in assay [3]; 24.4% in assay [4]; 14.4% in assay [5]; 7.85% in assay [6].

Turning to `CCC(CC)=NNS(=O)(=O)c1cccc2ccccc12`, the growth inhibition was 10.7% in assay [1]; -12.4% in assay [2]; -11.7% in assay [3]; -15.7% in assay [4]; -17.9% in assay [5]; -0.1% in assay [6].

As for `O=C1CCC(=O)N1C(c1ccccc1)(c1ccccc1)N1C(=O)CCC1=O`, the growth inhibition in assay [1] is -20.9%; in assay [2] it was 12.2%; in assay [3] it was -2%; in assay [4], 29.1%; in assay [5] it was 8.25%; in assay [6] it was -6.85%.

Regarding `COC(SC)(SC)c1cc(-c2c(Cl)cccc2Cl)no1`, the growth inhibition was -7.25% in assay [1]; -7.55% in assay [2]; -3.1% in assay [3]; 4.3% in assay [4]; 27.6% in assay [5]; -4.15% in assay [6].

Consider `O=C1c2ccccc2C(=O)c2nc3ccc(Cl)cc3cc21`, for which the growth inhibition in assay [1] is -12.3%; in assay [2], -18.4%; in assay [3] it was 1.35%; in assay [4], 21.3%; in assay [5] it was -12.5%; in assay [6], -10.8%.

On to `Nc1ccc(CCCCOc2ccccc2)cc1`, for which the growth inhibition in assay [1] is 98.6% (active); in assay [2], 99% (active); in assay [3] it was 98.5% (active); in assay [4], 98.5% (active); in assay [5], 99% (active); in assay [6], 98.4% (active).

With `COC1OC(COS(=O)(=O)c2ccc(C)cc2)C(OS(=O)(=O)c2ccc(C)cc2)C1OCc1ccccc1` (stereo unspecified), the growth inhibition in assay [1] was -2.35%; in assay [2], 2.85%; in assay [3], 3.9%; in assay [4] it was -15.7%; in assay [5] it was -0.65%; in assay [6], -1.4%.

Turning to `CCCCCCOc1ccc(OCCCC[N+]2(CC)CCCCC2)cc1`, the growth inhibition is 75.5% (active) in assay [1]; 87.8% (active) in assay [2]; 73.7% (active) in assay [3]; 46.5% in assay [4]; 90.8% (active) in assay [5]; 90.8% (active) in assay [6].

As for `OCc1ccccc1O`, the growth inhibition in assay [1] is -1.7%; in assay [2], 6.25%; in assay [3], -6.55%; in assay [4] it was 25.8%; in assay [5] it was -0.7%; in assay [6] it was 11.2%.

`CC1(C)C2CC(=O)C1(C)C(OCc1ccccc1)C2` (stereo unspecified): the growth inhibition is -21.2% in assay [1]; 12.6% in assay [2]; 6.1% in assay [3]; 22.1% in assay [4]; -18.1% in assay [5]; 5.1% in assay [6].

`CC(C)CCCC(C)C1CCC2C3CCC4=C/C(=N/O)CCC4(C)C3CCC12C` (stereo unspecified): the growth inhibition in assay [1] was 40.2%; in assay [2], 12.2%; in assay [3], 40.8%; in assay [4], 34.5%; in assay [5], 25.2%; in assay [6], 32.6%.

For the compound `Cc1ccc(NC2=CC(=O)c3ccccc3C2=O)cc1`, the growth inhibition is 22.4% in assay [1]; 6.45% in assay [2]; 17.8% in assay [3]; -26.9% in assay [4]; 13.8% in assay [5]; 9.45% in assay [6].

With `Cc1ccncc1C#N`, the growth inhibition in assay [1] is 5%; in assay [2], -2.25%; in assay [3] it was -0.9%; in assay [4] it was 6.55%; in assay [5] it was 0.3%; in assay [6], 3.95%.

Take `N#C/C(=C(/Cc1ccc(F)cc1)NP(=O)(c1ccccc1)c1ccccc1)c1ccc(F)cc1`: the growth inhibition in assay [1] is 10.9%; in assay [2], -3.7%; in assay [3], -10.4%; in assay [4], 0.8%; in assay [5], 2.6%; in assay [6], -2.35%.

`O=C1CCc2cc3c(cc21)CC1(Cc2cc4c(cc2C1)CCCC4)C3`: the growth inhibition in assay [1] was -28.4%; in assay [2], -8.8%; in assay [3], -22.2%; in assay [4], -18.1%; in assay [5] it was 17.2%; in assay [6] it was -20.3%.

As to `N#Cc1cc([N+](=O)[O-])ccc1NC(=O)/C(=N\NC(=O)c1ccncc1)C(c1cnc2ccc([N+](=O)[O-])cc2n1)[N+](=O)[O-]` (stereo unspecified), the growth inhibition in assay [1] is 8.6%; in assay [2] it was 11.4%; in assay [3] it was -11.1%; in assay [4] it was -16.1%; in assay [5], 25.4%; in assay [6] it was 2.75%.

For `O=[N+]([O-])c1cc2c(cc1Br)C1C(C3C2C2(Cl)C(Cl)=C(Cl)C3(Cl)C2(Cl)Cl)C2(Cl)C(Cl)=C(Cl)C1(Cl)C2(Cl)Cl` (stereo unspecified), the growth inhibition in assay [1] was 31.7%; in assay [2], 5.4%; in assay [3], 24.6%; in assay [4], 11.8%; in assay [5], 11.2%; in assay [6], 8.1%.

In the case of `CCCCOC(=O)CCCCCCC/C=C/C1C=CC(CCCC)C(C#N)C1C#N` (stereo unspecified), the growth inhibition in assay [1] is 1%; in assay [2], -5.95%; in assay [3], -25.1%; in assay [4], -6.05%; in assay [5], -4.3%; in assay [6], -13.3%.
